KDM5B inh: Primary screen for KDM5B Histone Demethylases FDH-coupled qHTS | KDM5B demethylase, FDH-coupled NADH fluorescence (FDH is formaldehyde dehydrogenase) | Potency, µM (top dose mostly 57.7 µM), most hits filed as inhibitors | 2.6% of 220,000 active; active = well fitted inhibition curve with a large enough effect; also: 0% is about no effect; nearly all actives have a fitted effect of over 70% in size
Target sequence (Q9UGL1 whole entry, looked up): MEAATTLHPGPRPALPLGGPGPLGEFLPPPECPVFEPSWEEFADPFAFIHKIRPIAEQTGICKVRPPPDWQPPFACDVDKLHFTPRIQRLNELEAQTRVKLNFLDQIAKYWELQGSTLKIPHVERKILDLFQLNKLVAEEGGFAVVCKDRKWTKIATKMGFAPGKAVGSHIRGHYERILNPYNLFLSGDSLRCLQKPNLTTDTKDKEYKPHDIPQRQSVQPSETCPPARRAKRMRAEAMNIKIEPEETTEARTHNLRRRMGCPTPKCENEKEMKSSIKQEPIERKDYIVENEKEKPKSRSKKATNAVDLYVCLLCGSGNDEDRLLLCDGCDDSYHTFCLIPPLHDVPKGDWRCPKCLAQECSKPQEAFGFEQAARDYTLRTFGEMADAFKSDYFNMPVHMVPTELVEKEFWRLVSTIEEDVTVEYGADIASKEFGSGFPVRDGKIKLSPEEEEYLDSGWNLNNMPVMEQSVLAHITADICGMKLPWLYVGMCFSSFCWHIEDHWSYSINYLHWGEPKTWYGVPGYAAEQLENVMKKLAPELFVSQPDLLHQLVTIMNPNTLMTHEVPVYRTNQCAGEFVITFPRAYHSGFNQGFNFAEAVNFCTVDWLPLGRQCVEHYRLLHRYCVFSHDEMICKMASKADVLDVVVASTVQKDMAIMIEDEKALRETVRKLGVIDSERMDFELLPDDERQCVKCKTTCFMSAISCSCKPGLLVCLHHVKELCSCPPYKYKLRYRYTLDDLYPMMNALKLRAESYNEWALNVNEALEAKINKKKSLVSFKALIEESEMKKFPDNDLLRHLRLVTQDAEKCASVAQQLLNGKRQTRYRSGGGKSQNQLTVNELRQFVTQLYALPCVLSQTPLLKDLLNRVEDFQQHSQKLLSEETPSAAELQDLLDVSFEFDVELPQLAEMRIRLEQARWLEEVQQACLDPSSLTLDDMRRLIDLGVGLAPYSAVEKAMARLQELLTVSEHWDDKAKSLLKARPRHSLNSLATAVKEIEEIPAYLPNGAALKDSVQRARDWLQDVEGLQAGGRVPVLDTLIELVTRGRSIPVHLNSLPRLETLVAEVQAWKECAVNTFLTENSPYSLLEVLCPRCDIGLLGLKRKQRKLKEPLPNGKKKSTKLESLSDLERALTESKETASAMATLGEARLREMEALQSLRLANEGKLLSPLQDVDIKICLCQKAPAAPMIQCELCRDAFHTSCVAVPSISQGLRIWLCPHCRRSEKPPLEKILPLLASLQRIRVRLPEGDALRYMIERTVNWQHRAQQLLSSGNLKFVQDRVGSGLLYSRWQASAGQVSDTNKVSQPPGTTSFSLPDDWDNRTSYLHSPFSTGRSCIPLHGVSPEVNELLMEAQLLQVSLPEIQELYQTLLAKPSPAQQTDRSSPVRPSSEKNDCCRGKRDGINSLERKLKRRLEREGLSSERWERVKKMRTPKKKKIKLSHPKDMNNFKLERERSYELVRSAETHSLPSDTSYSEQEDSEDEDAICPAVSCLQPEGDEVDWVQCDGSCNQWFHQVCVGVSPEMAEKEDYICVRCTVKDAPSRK
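qHTS format, multiple compound concentrations. Buffer 50 mM HEPES pH 7.5/0.01% Tween-20; 200 nM KDM5BΔAP final; 10 min compound preincubation; substrate-mix levels 12.5 µM peptide, 25 µM α-KG, 0.25 mM NAD⁺; 30 min RT; ΔRFU.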
* = called active by the depositor. Shown is part of a subset that was picked to be rich in hits. Potency is read from the fitted curve at half-maximal effect.

What do the screens show for `O=C(c1c2c(nc3ccccc13)CCCC2)N1CCCC(c2nc(C3CCOCC3)no2)C1` (stereo not drawn)?
KDM5B inh: inactive

Results for Cc1cccc(CN2CCCC3(CCN(C(=O)c4ccc(=O)[nH]c4)C3)C2=O)c1 (stereo not drawn) ?
KDM5B inh: 13µM*

What do the screens show for `Cc1ccc(Cn2c(C3CCN(C(=O)c4cccc(F)c4)CC3)n[nH]c2=O)cc1`?
KDM5B inh: inactive

Results for C[C@]1(O)CCN(C(=O)CCc2c[nH]c3ccccc23)C[C@@H]1O ?
KDM5B inh: inactive

How did COc1ccc(/C=C/C(=O)OCCN(C)C)cc1 do in these assays?
KDM5B inh: inactive

How did C#CCN(C)C[C@@H]1C=C(C)[C@H](Cc2nnc(-c3ccccc3F)o2)C[C@H]1C(C)C do in these assays?
KDM5B inh: 35µM*

How did CC(OC(=O)Cn1[nH]c(=O)c2ccccc2c1=O)C(=O)Nc1ccccc1F (stereo not drawn) do in these assays?
KDM5B inh: inactive

How did c1csc(CN2Cc3[nH]cnc3C[C@H]2c2nc(-c3ccc4ccccc4c3)no2)c1 do in these assays?
KDM5B inh: 28µM*

Results for CCCCCNc1nc2c(c(=O)n(C)c(=O)n2C)n1Cc1ccccc1F ?
KDM5B inh: inactive

How did CNC(=O)N1C[C@@H](CN(C)C)[C@H](NC(=O)c2cccnc2)C1 do in these assays?
KDM5B inh: inactive

How did N#Cc1cccc(NC(=O)CCCCCCCC(=O)Nc2cccc(C#N)c2)c1 do in these assays?
KDM5B inh: inactive

Results for COc1ccc(-c2ccc3ncc(Nc4ccnc(N5CCOCC5)c4)n3n2)cc1OC ?
KDM5B inh: inactive

Results for CCn1c(=O)c2ccnn2c2ccc(C(=O)N3CCN(c4ccccc4)CC3)cc21 ?
KDM5B inh: inactive

How did OCC1(CC2CC2)CCCN(Cc2ccc(C(F)(F)F)nc2)C1 (stereo not drawn) do in these assays?
KDM5B inh: inactive

How did O=C(Cc1c[nH]c2ccccc12)NCC(=O)N1CCN(c2ccccc2)CC1 do in these assays?
KDM5B inh: inactive

Results for COCC(=O)N[C@H]1C[C@H]2C(=O)Nc3ccc(-c4cccs4)cc3C(=O)N2C1 ?
KDM5B inh: 35µM*

Results for O=C(N[C@H]1CCN2C(=O)c3cc(-c4cccc(C(F)(F)F)c4)ccc3NC(=O)[C@@H]2C1)c1cnccn1 ?
KDM5B inh: inactive

What do the screens show for `O=[N+]([O-])c1cccc(-n2nc(-c3ccccc3)c3cnc4cc(C(F)(F)F)ccc4c32)c1`?
KDM5B inh: inactive

How did CC(=O)N1CCN(C(=O)C(=O)Nc2cccc3[nH]ccc23)CC1 do in these assays?
KDM5B inh: inactive

What do the screens show for `O=C1[C@@H]2C[C@@H](CN2Cc2ccc(F)c(F)c2)Oc2ccccc2N1Cc1ccccn1`?
KDM5B inh: inactive

Results for Cn1cnc2cc(-c3ccc(F)cc3)cc(C(=O)NCCc3ccccn3)c21 ?
KDM5B inh: 28µM*

Results for COc1ccc(CCN2C(=O)O[C@@H]3CN(c4nc(OC)cc(OC)n4)C[C@@H]32)cc1 ?
KDM5B inh: inactive

How did Cc1cc(F)ccc1NC(=O)c1cnc2c(c1)N(C(=O)CCc1ccccc1)CCC2 do in these assays?
KDM5B inh: inactive

How did CCNC(=O)N1Cc2[nH]cnc2C[C@H]1c1nc(-c2ccc(F)c(Cl)c2)no1 do in these assays?
KDM5B inh: 40µM*

What do the screens show for `COc1ccc(-c2noc([C@@H]3CCCN3C(=O)c3cccc(C)c3)n2)cc1OC`?
KDM5B inh: inactive

Results for CCc1c(C)nc(Nc2nc(C)c3cccc(OC)c3n2)[nH]c1=O ?
KDM5B inh: inactive

How did CCN(CC)CCNC(=O)C12CCCC=C1N(c1ccccc1)C(=O)CC2 (stereo not drawn) do in these assays?
KDM5B inh: inactive

How did COc1cccc(-c2ncc3c(n2)OCCN(CC2CC2)C3=O)c1OC do in these assays?
KDM5B inh: inactive

How did COc1ccc(Nc2nc(Nc3ccccc3)c3nccnc3n2)cc1Cl do in these assays?
KDM5B inh: inactive

Results for COc1ccccc1-c1cc(C(=O)N2CCOCC2)nn2cccc12 ?
KDM5B inh: inactive

Results for O=C(c1ccccc1)N1CCN(C(=O)c2ccc3c(c2)OCO3)CC1 ?
KDM5B inh: inactive

What do the screens show for `CCCCCCOc1ccc(/C=C(/C#N)C(=O)c2ccccc2)cc1`?
KDM5B inh: inactive

What do the screens show for `Cc1ccc(C(CNC(=O)c2cc(=O)c3cc(Br)ccc3o2)N2CCC(C)CC2)o1` (stereo not drawn)?
KDM5B inh: inactive

Results for O=C(COC(=O)C1(c2ccc(F)cc2)CCCC1)Nc1cc([N+](=O)[O-])ccc1F ?
KDM5B inh: inactive

Results for COC(=O)COc1ccc2c(c1)OCC2=O ?
KDM5B inh: inactive

Results for N#CCCN1CCN(c2cc(C(=O)O)c3cc(NC(=O)c4ccccc4)ccc3n2)CC1 ?
KDM5B inh: inactive

How did O=C(NCc1ccccc1)N1CCc2sccc2C1 do in these assays?
KDM5B inh: inactive

How did CCN1CCC2(Cc3ccccc3CN(S(C)(=O)=O)C2)C1 (stereo not drawn) do in these assays?
KDM5B inh: inactive

What do the screens show for `COCCn1c(CSCc2ccc(Cl)cc2Cl)n[nH]c1=S`?
KDM5B inh: inactive

What do the screens show for `CCN(CC)c1cc(CCC(=O)N2CCC(COC)CC2)ccn1`?
KDM5B inh: 25µM*

What do the screens show for `COc1cc(-c2onc(C)c2C(=O)NCCCOC(C)C)cc(OC)c1OC`?
KDM5B inh: 32µM*

Results for COc1ccc(-c2nc(-c3nnn4c3COC(c3ccccc3Cl)C4)no2)cc1F (stereo not drawn) ?
KDM5B inh: 13µM*

Results for CCc1sc(C(=O)NCCC(C)C)cc1C ?
KDM5B inh: inactive

How did O=C(NCCNC(=O)c1cc2ccccc2[nH]1)C(=O)NC1CCCC1 do in these assays?
KDM5B inh: inactive

How did CCCOc1ccc(OCC(=O)NC2CCc3ccccc32)cc1 (stereo not drawn) do in these assays?
KDM5B inh: inactive

Results for CC(C)=CCC/C(C)=C/C=N/NC(=S)Nc1ccccc1 ?
KDM5B inh: inactive

How did CSc1ncc(C(=O)NCc2cccc(C)c2)c(-c2ccccc2)n1 do in these assays?
KDM5B inh: inactive

Results for CCN(CC(=O)NCc1ccc(F)cc1)C(=O)c1ccc(C)o1 ?
KDM5B inh: inactive

What do the screens show for `Cc1ccc([S+](=O)([O-])N2CCC3(CCN(Cc4cccs4)c4ccccc4O3)CC2)cc1`?
KDM5B inh: inactive

What do the screens show for `CC(=O)Nc1ccc(CN2CCC3(CC2)CC(=O)c2ccccc2O3)cc1`?
KDM5B inh: 22µM*

What do the screens show for `O=S(=O)(NCc1ccccc1)NCc1noc(C2CCCO2)n1` (stereo not drawn)?
KDM5B inh: inactive

How did CN(C)C(=O)c1cc(F)cc(F)c1 do in these assays?
KDM5B inh: inactive

What do the screens show for `Cc1nc(-c2cccc(Cl)c2)n(Cc2ccc(C#N)cc2)c(=O)c1CCO`?
KDM5B inh: inactive

Results for Cc1nn(C(C)C)cc1N ?
KDM5B inh: inactive

Results for CNCc1ccc(-c2cc(Cl)ccc2Cl)o1 ?
KDM5B inh: inactive

How did O=C(NC[C@H]1Cn2c(-c3ccc4c(c3)OCO4)cnc2CO1)Nc1ccc(F)cc1 do in these assays?
KDM5B inh: 28µM*

What do the screens show for `CN1CCCCCC1C(=O)N1CCN(c2ccc(C#N)cn2)CC1` (stereo not drawn)?
KDM5B inh: 28µM*

Results for Cc1nc2cc(F)ccc2cc1C(=O)N(Cc1cccnc1)C(C)C ?
KDM5B inh: inactive

Source: PubChem
